Source: PubChem
Rows were chosen to be rich in hits. Some 7.6% of all compounds tested hit in one or more screens of this group.
MCF10A rerep: induces DNA re-replication in MCF 10a normal breast cells; MCF 10A DNA re-replication, Hoechst nuclear intensity, 48 h; Potency, µM (highest dose often 46.1 µM), for the others: top-dose activity, positive = re-replication, actives largely listed as activators; 2.9% of 350,000 active; note: potency is the fitted concentration of half-maximal effect; % of control where 0% means no effect; nearly all actives have a fitted effect of over 50% in size
KB-V1 cytotox: KB-V1 MDR subline cytotoxicity; Potency, µM (titrated, usually from 46.1 µM), most hits filed as cytotoxic; 3.4% of 400,000 active; KB-V1 MDR cells viability, CellTiter-Glo, 72 h; AID 1347076; note: potency is the fitted concentration of half-maximal effect; % is set by controls: 0 for no effect and ±100 for the full control effect; nearly all actives have a fitted effect of over 60% in size
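Luminescent ATP read-out (CellTiter-Glo, 10 min) measures survival of drug-selected KB-V1 MDR cells after 72 h, 37 degrees C compound exposure. Medium: phenol-red-free DMEM, 10% FBS. Values from fitted concentration-response curves.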
KCNH2 3.1 block: KCNH2 3.1 (human) potassium channel inhibition; 0.95% of 340,000 active; activity change, % (tested at about 1.8 µM); U2OS KCNH2 3.1, thallium flux FluxOr; hits give low values; AID 720553;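 active = maximum activity change below -70%; inconclusive = maximum activity change from -70% to -50%; inactive = maximum activity change above -50%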;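 note: thallium influx rate constant from kinetic fluorescence after stimulation buffer; % is set by controls: 0 for no effect and ±100 for the full control effect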
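Virally transduced U2OS (3.1 isoform, 4 h infection in dark at RT) → overnight 37 C → FluxOr + Red40 in HBSS/HEPES, 45 min → stimulation buffer, 2 min kinetic read → rate constant vs DMSO controls.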
KCNH2 WT inh: inhibitors of human wildtype KCNH2 potassium channel; Q12809; U2OS, BacMam KCNH2, thallium flux FluxOr; hits give low values; activity change, % at 1.84 µM; 0.37% of 340,000 active;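 active = maximum activity change below -70%; inconclusive = maximum activity change between -70% and -50%; inactive = maximum activity change above -50%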; note: % is set by controls: 0 for no effect and ±100 for the full control effect
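U2OS cells transduced with wild-type KCNH2 virus are loaded with FluxOr dye for 45 min, and thallium flux is measured in kinetic reads before and after stimulation buffer. Rate constants are normalized to DMSO controls.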
KB-3-1 tox: kills parental KB-3-1 adenocarcinoma cells | Potency, µM (highest dose often 46.1 µM), usual class: cytotoxic | AID 1347075 | 1.4% of 400,000 active | KB-3-1 viability, CellTiter-Glo ATP luminescence, 72 h; note: potency is the fitted concentration of half-maximal effect; % is set by controls: 0 for no effect and ±100 for the full control effect; nearly all actives have a fitted effect of over 60% in size
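Viability of parental KB-3-1 cells, measured by CellTiter-Glo luminescence, followed a 72 h incubation at 37 °C with pinned compounds in phenol-red-free DMEM containing 10% FBS.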
SW480 rereplic: induces DNA re-replication in SW480 colon adenocarcinoma cells; SW480 DNA re-replication, Hoechst DNA content imaging, 48 h; Potency, µM (titrated, usually from 46.1 µM), for inactives: at the highest dose re-replication activation, actives largely listed as activators; 1.8% of 340,000 active; AID 624297; note: potency is the fitted concentration of half-maximal effect; % of control where 0% means no effect; nearly all actives have a fitted effect of over 55% in size
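250 cells/well; 23 nL cpd via pin tool; 48 hr, 37 C, 5% CO2; Hoechst 40 min; imager read of total nuclear intensity, ex 405/em 500-530 nm.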
Active calls of the source: *; i = inactive; ? = inconclusive; . = no result given; ! = not active in a repeat; [ ] = remark or other dose. Unless noted, calls come from the whole dose curve; as a rule, active = well fitted curve in the direction sought with a large enough effect; inconclusive = small, poorly fitted or top-dose-only effect, or another doubt; inactive = no such curve, though single readings can be large; an effect the other way counts as inactive or inconclusive.

SMILES	MCF10A rerep	KB-V1 cytotox	KCNH2 3.1 block	KCNH2 WT inh	KB-3-1 tox	SW480 rereplic
COc1ccc(OCC(=O)Nc2ccc(S(=O)(=O)Nc3cc(C)nc(C)n3)cc2)cc1	-4%	i	5	-6	i	-1%
COC(=O)c1ccccc1NC(=O)Cn1c(=O)n(CCC(=O)NCc2ccccc2OC)c(=O)c2ccccc21	.	i	.	.	i	.
CCOC(=O)c1c(NC(=O)C(=O)N/N=C(\C)c2ccc(OC)cc2)sc2c1CCCCC2	8%	3.3µM*	-11	-20	i	-5%
CCOC(=O)c1cc(C(C)C)sc1NC(=O)COC(=O)CCS(=O)(=O)c1ccccc1	16%	18µM*	-6	-2	i	?
CC1(C)c2[nH]c3ccccc3c2C[C@@H]2C(=O)N(Cc3ccccc3Cl)C(=O)N21	?	?	.	.	i	5%
CCOC(=O)CC1(NC(=O)C2CCC(=O)N(CCc3ccccc3)C2)CCCCC1 (stereo not drawn)	-3%	i	7	-8	i	-8%
CCSc1nnc2c(n1)OC(c1ccc(OC)cc1OC)N(C(C)=O)c1ccccc1-2 (stereo not drawn)	.	?	.	.	i	.
Cc1ccc(Nc2cc(C(=O)NCCCN3CCOCC3)c3ccccc3n2)cc1C	10µM*	i	-17	5	i	?
COc1cc(Cn2c3ccc(NC(=O)CCc4ccccc4)cc3c(=O)n2C)ccc1F	.	5.8µM*	.	.	9.2µM*	.
O=C(Nc1ccccc1)c1sc2cc(C(F)(F)F)cnc2c1-c1cccs1	?	i	-5	-15	i	?
COc1ccc2cc(CN(CC3CCCO3)S(=O)(=O)c3ccccc3)c(=O)[nH]c2c1 (stereo not drawn)	0%	21µM*	2	-1	i	3%
CC(C)(C=O)C1=CC(=O)c2ccccc2C1=O	13µM*	i	-11	-4	i	7.3µM*
CCCCCCCCC/C(=N\O)c1ccccn1	15µM*	i	-11	4	?	?
COC(=O)C1=CN(Cc2ccc(F)cc2)C=C(C(=O)OC)C1c1cc(OC)c(OC)c(OC)c1	2%	i	14	1	i	23%
COc1ccc(CNc2nc(SCC(=O)NCc3ccco3)nc3ccccc23)cc1	20%	6.5µM*	-28	46	i	-1%
Cc1ccc(-c2nnc(-c3ccccc3)c(N3CCOCC3)n2)cc1	?	5.8µM*	-4	-15	?	?
C[C@H](CO)N1C[C@H](C)[C@@H](CN(C)Cc2ccc(-c3ccccc3)cc2)Oc2c(NC(=O)Cc3ccccc3)cccc2C1=O	?	?	-27	-2	i	?
COc1ccc(/C=C2\CCC(C3CCCC3)C2=O)cc1Cn1cccn1 (stereo not drawn)	54%	23µM*	-16	-15	i	29%
CC(NC(=O)CCNS(=O)(=O)c1ccc2c(c1)oc(=O)n2C)c1ccccc1 (stereo not drawn)	-1%	i	11	-6	i	9%
CN1C(=O)/C(=C\c2cc(N=Nc3ccccc3)ccc2O)SC1=S	2.9µM*	?	-2	-19	?	-1%
CC(C)Cn1c(SCC(N)=O)nnc1-c1cccc(S(=O)(=O)N2CCOCC2)c1	-3%	i	-5	-9	i	-6%
COc1ccccc1CCC(=O)Nc1ccc2c(c1)c(=O)n(C)n2-c1cccs1	.	i	.	.	3.3µM*	.
CCOc1ccc(CN(C(=O)c2cc3ccccc3oc2=O)C2CCS(=O)(=O)C2)cc1 (stereo not drawn)	-4%	i	-27	-1	i	-4%[9.22 µM]
C=C1c2nc3ccccc3n2C=C(c2ccc(C)cc2)N1c1ccccc1	4.6µM*	?	-26	2	16µM*	?
CCCOC(=O)c1c(NC(=O)C2c3ccccc3Oc3ccccc32)sc2c1CCC(C)C2 (stereo not drawn)	.	i	.	.	i	.
SMILES	MCF10A rerep	KB-V1 cytotox	KCNH2 3.1 block	KCNH2 WT inh	KB-3-1 tox	SW480 rereplic
O=C(Cc1nc2ccccc2[nH]1)c1ccc([N+](=O)[O-])cc1	9%	i	13	37	i	5%
C/C(=N\NC(=O)c1cc(C2CC2)nc2ccccc12)c1ccc(C)s1	?	i	-12	2	i	?
Cn1c(=O)c2c(nc(NCCO)n2CCCc2ccccc2)n(C)c1=O	1%	i	-4	-6	i	12%
CNc1nc(SC)nc(N(C)C#N)n1	25%	i	-5	-10	i	13%
COc1ccc(OC)c(-c2csc(NC(=O)Cc3ccccc3)n2)c1	?	?	-10	-7	i	19%
CCc1ccc(NC(=O)CN(c2ccc(C)cc2)S(=O)(=O)c2c(C)nn(C)c2C)cc1	.	i	.	.	i	.
COc1cccc(/C=N/Nc2ccccc2C(=O)O)c1O	5%	i	-25	0	i	-2%
C=CCn1c(-c2csc(-c3ccc(Cl)cc3)n2)n[nH]c1=S	-1%	i	-195*	-187*	i	3%
CCN(CC)C(=O)CSC(Nc1ccc(F)cc1)=C(C#N)C#N	-1%	i	-2	4	i	1%
c1ccc(COc2ccc(-c3csnn3)cc2)cc1	0%	i	-7	-14	i	14%
CCOC(=O)Nc1ccc2c(c1)N(C(=O)OC)c1ccccc1CC2	?	5.8µM*	17	2	?	?
C/C(N)=C(/C#N)C(=O)COC(=O)c1cc(-c2ccc(Br)cc2)nc2ccccc12	?	21µM*!	-1	0	?	?
Cc1cccc(C)c1-n1nnnc1C(C)(C)N1CCN(N=O)CC1	4%	i	21	16	i	-4%
CCN(CC)c1ccc(NC(=O)c2cnccn2)cc1S(=O)(=O)Nc1ccc(OC)cc1	?	4.1µM*	-2	-9	?	?
